Experimental data from PubChem BioAssay AID651690 (Sanford-Burnham Center for Chemical Genomics, 2012).
The list shows a part of the results. A number with no mark means an inactive call. Activity calls are given as the source filed them. Cut-off read from the data, not from the text of the source: active = inhibition mostly above about 32% (no sharp cut-off); inactive = mostly below about 29%.

Molecular target: Sentrin-specific protease 1 (Homo sapiens) (UniProt Q9P0U3)
Test: SENP1 SUMO protease blockers by rate readout – biochemical, kinetic FRET, single concentration, confirmation (AID 651690);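 note: 0% = DMSO with enzyme and 100% = no enzyme substrate only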
Conditions: recombinant SENP1, CyPet-SUMO1-YPet FRET kinetic cleavage; at 10 µM; hits give high values

Sentrin-specific protease 1 (Homo sapiens), sequence (Q9P0U3 419-644 limits assumed): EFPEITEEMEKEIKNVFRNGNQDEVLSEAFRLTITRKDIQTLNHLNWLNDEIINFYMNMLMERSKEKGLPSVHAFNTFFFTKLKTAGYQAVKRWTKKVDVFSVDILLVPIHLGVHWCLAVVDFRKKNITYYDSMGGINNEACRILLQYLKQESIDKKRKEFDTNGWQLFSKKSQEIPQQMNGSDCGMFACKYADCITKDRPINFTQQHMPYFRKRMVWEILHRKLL

Compound	inhibition
Cc1ccc2c(c1)nnc1nnc(SCC(=O)O)n12	46.3% (active)
O=C(NC(=O)c1ccccc1)Nc1ccccc1O	-0.175%
O=[N+]([O-])c1ccc(N=NNc2ccc([N+](=O)[O-])cc2)cc1	11.6%
Cc1cc(C(=O)N/N=C/c2ccc(N3CCOCC3)cc2)c(C)o1	17.6%
CCN(CC)S(=O)(=O)c1cc([N+](=O)[O-])ccc1N=Nc1c(O)n(C)c2ccccc12	-1.62%
COc1cc(/C=C2\CCCc3c2nc2ccccc2c3C(=O)O)cc(Cl)c1O	63.6% (active)
c1coc(-c2nc3nc4ccccc4n3nc2-c2ccco2)c1	13.5%
CCOC(=O)C1CCN(c2ncnc3c2c(-c2ccccc2)cn3-c2ccc(C)cc2)CC1	10.2%
O=C1/C(=C/c2coc3ccc(O)cc3c2=O)SC(=S)N1c1ccccc1	-0.025%
O=C(CCN1C(=O)/C(=C/c2cccs2)SC1=S)NNC(=O)c1cccc(O)c1	44.5% (active)
O=C1C=C(c2cccc(Cl)c2O)C[C@@H](c2ccc(F)cc2)C1	74.6% (active)
CCCCCn1nnnc1-c1nc2cc3ccccc3cc2[nH]c1=O	56.7% (active)
Fc1cccc(Cc2c(-c3cccc(Cl)c3)nc3ccc(Br)cn23)c1	3.67%
COc1ccc(N2C(=O)C3C(C2=O)C(C(=O)c2ccccc2)N2CCCC32)cc1 (stereo unspecified)	23.7%
N/C(=N\OC(=O)N1c2ccccc2Sc2ccccc21)c1ccc(Br)cc1	0.1%
O=C1CC[C@@H]2CC3(C[C@@H]4CCN1[C@H]24)Nc1cc([N+](=O)[O-])ccc1NC3=NC1CCCCC1 (stereo partly specified)	2.83%
Cn1c(-c2sc3cc(C(F)(F)F)cnc3c2-c2ccccc2)n[nH]c1=S	11.8%
Cc1ccc(C(=O)N/N=C\c2cc(Br)c(Br)o2)cn1	14.5%
CC(=O)c1cccc(-c2cnc3c(NC=O)cc(-c4ccc(N(C)C)cc4)cn23)c1	48.5% (active)
Cc1cccc(C)c1Nc1c(-c2ccccc2O)nc2ncccn12	8.55%
COc1ccc(OC)c(C2C3=C(N=c4s/c(=C\c5cccc(O)c5)c(=O)n42)c2ccccc2CC3)c1 (stereo unspecified)	19.3%
